From PubChem BioAssay (NCI) come the findings set out here.

This is part of a sample that, as a whole, favours compounds with a hit. Of some 83,000 tested, about 20% had one in any assay.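 Testing used 96-well plates and a 48-hour single-concentration exposure. Example: -40 means 40% of the starting cells died.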 A number with no mark means an inactive call. The source made the active and inactive calls. How the source made its calls: active means growth percent below 10; inactive means the rest.

What all share (test): NCI-60 one-dose screen, 48 h (100 = growth as untreated, 0 = no growth, -100 = all killed)
Settings in all cases: 10 µM unless noted

In assay [1] the test system is RPMI-8226 leukemia.
In assay [2] the test system is OVCAR-8 ovarian.
The test system of assay [3] is OVCAR-5 ovarian.
Assay [4] has as its system OVCAR-4 ovarian.
Assay [5] deals with SK-OV-3 ovarian.
Assay [6] concerns IGROV1 ovarian.
Assay [7] has as its system OVCAR-3 ovarian.
Assay [8] has as its system HS 578T breast.
Assay [9] concerns NCI/ADR-RES ovarian.
In assay [10] the test system is T-47D breast.
The subject of assay [11] is BT-549 breast.
The test system of assay [12] is MDA-MB-435 melanoma.
The test system of assay [13] is SW-620 colon.
Assay [14] deals with MCF7 breast.
Assay [15] concerns HCT-116 colon.
The test system of assay [16] is HCC-2998 colon.
Assay [17] relates to KM12 colon.

Take `O=C(CN1C(=O)NC(c2ccccc2)(c2ccccc2)C1=O)c1ccc(N2CCCC2)cc1`: the growth in assay [1] was 70.1%; in assay [2], 83.4%; in assay [3], 101%; in [4], 72.8%; in assay [5] it was 96.7%; in assay [6] it was 85.5%. Further, the growth in assay [7] is 103%; in [8] it was 87.7%; in assay [9] it was 67.2%; in assay [10], 81.2%; in [11] it was 66.4%; in [12], -4.2% (active). Also, the growth in assay [13] was 70.2%; in assay [14], 49.8%; in assay [15], 66%; in [16] it was 101%; in [17], 65.8%.

As for `CCCCCCCCC(=O)Nc1ccc(O)cc1`, the growth is 82.3% in [1]; 95% in assay [2]; 106% in assay [3]; 95.3% in assay [4]; 100% in [5]; 93.7% in assay [6]. Also, the growth in assay [7] was 102%; in assay [8] it was 103%; in assay [9], 82.9%; in assay [10], 88.7%; in assay [11], 80.5%; in [12] it was 98.3%. Further, the growth in assay [13] was 103%; in assay [14], 97.9%; in [15] it was 101%; in [16] it was 83.7%; in [17], 90.9%.

In the case of `COc1ccc(-c2cc(C#N)c(NNC(C)=O)[nH]2)cc1`, the growth was 123% in assay [1]; 110% in [2]; 94.7% in assay [3]; 68.8% in [4]; 179% in assay [5]; 101% in assay [6]. The growth is 104% in assay [7]; 107% in [8]; 109% in assay [9]; 165% in assay [10]; 119% in [11]; 107% in assay [12]. The growth in assay [13] is 115%; in assay [14], 110%; in assay [15], 92%; in assay [16], 105%; in [17] it was 107%.

Regarding `COC(=O)C1CC(=O)N(C(=O)Nc2ccc(Cl)cc2Cl)C1` (stereo not given), the growth in assay [1] is 98.9%; in assay [2] it was 99.1%; in assay [3], 101%; in assay [4] it was 117%; in [5], 88.4%; in assay [6], 107%. The growth was 111% in [7]; 82.9% in [8]; 99.6% in assay [9]; 95.9% in assay [11]; 107% in assay [12]; 105% in [13]. The growth was 87.6% in assay [14], 98.1% in assay [15], 107% in assay [16] and 104% in [17].

As for `C=CCN(C)C`, the growth was 117% in [1]; 106% in assay [2]; 109% in assay [3]; 115% in [4]; 115% in assay [5]; 104% in assay [6]. Moreover, the growth in [7] is 118%; in [8] it was 98.1%; in [9] it was 106%; in assay [10], 117%; in [11] it was 101%; in assay [12], 97.1%. Further, the growth was 105% in [13]; 101% in assay [14]; 105% in assay [15]; 110% in [16]; 108% in assay [17].

With `CC(=O)Oc1cc2ccccc2cc1C(C)C`, the growth in assay [1] is 109%; in assay [2] it was 104%; in assay [3] it was 98.9%; in assay [4] it was 108%; in [5], 104%; in assay [6], 123%. Also, the growth is 115% in assay [7]; 99.8% in assay [8]; 116% in assay [9]; 101% in assay [10]; 112% in assay [11]; 102% in assay [12]. Further, the growth in assay [13] was 99.7%; in assay [14], 98%; in assay [15] it was 97.1%; in [16] it was 99.2%; in assay [17], 118%.

On to `COc1cccc(CNC(=O)c2cccc(C3CC(=O)c4c(cc(OC)c(OC)c4OC)O3)c2)c1` (stereo not given), for which the growth was 32.9% in [1]; 67.1% in assay [2]; 89.1% in assay [3]; 78.3% in [4]; 81.7% in [5]; 46.5% in assay [6]. In addition, the growth in assay [7] was 12.6%; in assay [8], 102%; in [9], 41.7%; in assay [11], 32.8%; in assay [12] it was -42.4% (active); in assay [13], 34.9%. Besides, the growth was 25.3% in [14], 18.5% in assay [15], 95.2% in assay [16] and 41.8% in [17].

As to `COc1cc2oc(-c3ccc(NC(=O)c4ccccc4)cc3)cc(=O)c2c(OC)c1OC`, the growth in [1] is 73.7%; in [2] it was 77.9%; in assay [3], 86.6%; in assay [4], 64.6%; in assay [5] it was 101%; in assay [6], 84.2%. Besides, the growth in assay [7] was 92.9%; in assay [8] it was 80.7%; in assay [9], 89.4%; in assay [11] it was 75.6%; in assay [12], 95%; in assay [13] it was 93.2%. The growth in assay [14] is 75%; in assay [15], 91.3%; in assay [16], 89.8%; in assay [17] it was 90.6%.

`Cc1c(CN(C)C)cc(C(C)C)cc1C(C)C`: the growth is 94.5% in assay [1]; 106% in [2]; 115% in [3]; 98.8% in assay [4]; 112% in [5]; 119% in assay [6]. Further, the growth in [7] is 120%; in assay [8] it was 124%; in [9], 104%; in assay [10], 131%; in [11], 118%; in assay [12] it was 111%. The growth is 104% in assay [13]; 96.7% in [14]; 104% in assay [15]; 104% in assay [16]; 114% in assay [17].
